Screening data deposited in PubChem BioAssay by several laboratories.
In the library only some 1.8% were active in any assay of this set; here they are far more common.
Mtb hypoxia inh – Mtb hypoxia fluorescent reporter inhibition; fluorescence inhibition, % (no concentration beside the values); hit rate 0.1% among 300,000; M. tuberculosis hypoxia-regulated fluorescent reporter, fluorescence; in the data active means fluorescence inhibition mostly above about 23%, no sharp cut-off; inactive means mostly below about 17%
SSB-PriA inh – K. pneumoniae PriA-SSBct interaction inhibition. AlphaScreen SSBct-PriA binding, biotinylated peptide. inhibition, % at 33 µM. hit rate 0.6% among 430,000; in the data active means inhibition mostly above about 37%, no sharp cut-off; inactive means mostly below about 20%
VHR inh abs – blocks human VHR1 dual specificity phosphatase; P51452; recombinant VHR phosphatase, pNPP absorbance; inhibition, % at 13.3 µM; hit rate 0.52% among 290,000; in the data active means inhibition above about 50%
Target sequence (P51452 whole entry, looked up): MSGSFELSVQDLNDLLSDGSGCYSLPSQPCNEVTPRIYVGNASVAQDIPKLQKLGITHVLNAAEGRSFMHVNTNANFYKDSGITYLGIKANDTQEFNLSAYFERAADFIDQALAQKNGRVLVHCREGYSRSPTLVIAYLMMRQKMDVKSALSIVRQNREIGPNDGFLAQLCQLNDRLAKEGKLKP
Sa RN4220 lethal – S. aureus RN4220 growth inhibition; OD600, 16 h; inhibition, % (test concentration not listed); hit rate 0.33% among 330,000; in the data active means inhibition above about 85%
ugtP null kill – growth inhibition of S. aureus ugtP deletion strain. hit rate 0.54% among 330,000. S. aureus RN4220 ugtP deletion, OD600 growth, 16 h. AID 1259309. growth inhibition, % (concentration not given with the values); in the data active means growth inhibition above about 68%
PfHsp40 yeast – compounds rescuing yeast from Plasmodium falciparum HSP40 toxicity. S. cerevisiae expressing PfHsp40, growth rescue, ATP luminescence. growth rescue, % at 12.5 µM. hit rate 0.68% among 340,000. AID 504582; in the data active means growth rescue above about 28%, passing the limit was not always enough; inconclusive means no clear call, values can overlap the other calls;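 further: yeast W303a lacking pdr1 and pdr3 grown in galactose medium; growth measured after three days at 30 °C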
Numbers stand for hits; - = inactive; ? = inconclusive; . = no result shown; ! = a repeat was not active.

SMILES | Mtb hypoxia inh | SSB-PriA inh | VHR inh abs | Sa RN4220 lethal | ugtP null kill | PfHsp40 yeast
Cc1ccc(NC(=O)c2cc(N3C(=O)C=CC3=O)ccc2N2CCOCC2)cc1Cl | - | - | - | - | - | 36
CCN(CC)S(=O)(=O)c1ccc(C(=O)Nc2nnc(Cc3cccs3)o2)cc1 | . | - | . | . | . | .
O=C(CCCS(=O)(=O)c1ccccc1)Nc1nc2c(s1)CCCC2 | . | - | . | . | . | .
N=C1SCC(=O)N1c1ncc(Cc2cccc(Cl)c2)s1 | - | - | - | 96.8 | 98.2 | -
O=[N+]([O-])c1cccnc1Sc1ncccc1O | . | - | . | . | . | .
COc1ccc(NN=C(Oc2ccc([N+](=O)[O-])cc2)C(C)=O)cc1 | - | - | . | - | - | .
O=C(C=C(O)c1ccc(Cl)cc1)C(=O)NNC(=O)C(O)(c1ccccc1)c1ccccc1 | - | - | . | - | 95 | -
CCN1C(=O)C(C)(C)COc2cc(NS(=O)(=O)c3ccccc3Br)ccc21 | . | - | . | . | . | .
Nc1nc(N)nc(-c2ccc(Oc3ccccc3)cc2)n1 | - | - | - | - | - | -
COc1ccc(C(=O)COC(=O)C(C)N2C(=O)C3C4CCC(C4)C3C2=O)cc1 (stereo unspecified) | - | - | - | - | - | -
CSCc1cc(N(C)c2ccccc2)nc(-c2ccccc2)n1 | - | - | - | - | 88.2 | -
Cc1ccc(S(=O)(=O)NN=Cc2ccc([N+](=O)[O-])o2)cc1 | - | - | . | - | - | .
Cc1onc(-c2c(Cl)cccc2Cl)c1C(=O)Nc1ccc2c(c1)OCCO2 | . | - | - | - | - | -
N#CC1(CCc2ccc(Br)cc2)CCN(S(=O)(=O)c2ccccc2)CC1 | . | - | . | . | . | .
O=C(Nc1ccc(-c2cn3c(n2)SCC3)cc1)c1ccc(Br)o1 | . | - | . | . | . | .
CC(NNC(=S)N1CCN(c2ccccn2)CC1)c1nccc2ccccc12 (stereo unspecified) | . | - | . | . | . | 149
CON=CNC(=O)Cc1cn(-c2ncc(C(F)(F)F)cc2Cl)c2ccccc12 | . | - | . | - | - | .
O=C(NC1CCCC1)c1ccc(Cn2c(=O)[nH]c3ccsc3c2=O)cc1 | - | - | - | - | - | 51
O=c1cc(-c2ccccc2)[nH]n1-c1nc2ccccc2s1 | . | - | - | - | 91 | -
CCN(CC)Cc1ccc(O)c2ncccc12 | . | 139 | . | . | . | .
CCCOc1ccc(-c2csc(NC(=O)/C=C/c3ccccc3Cl)n2)cc1 | . | - | . | . | . | .
O=C(c1ccc(NC(=S)Nc2ccc(Cl)c(Cl)c2)cc1)N1CCCC1 | - | - | - | 101 | 100 | -
Cc1cccc(CC(=O)Nc2ccc(-c3ccc(N4CCN(C)CC4)nn3)cc2)c1 | . | - | . | . | . | .
O=C(Nc1ccc(Cl)cc1Cl)c1cc2ccccc2o1 | - | - | - | - | - | -
Cc1ccc2cccc(C(=O)O)c2n1 | . | - | . | . | . | .
SMILES | Mtb hypoxia inh | SSB-PriA inh | VHR inh abs | Sa RN4220 lethal | ugtP null kill | PfHsp40 yeast
CCn1cc(C=c2sc3n(c2=O)C2c4ccccc4OC(C)(N=3)C2C(=O)OC)c(C)n1 (stereo unspecified) | - | - | . | - | - | .
Clc1cccc(-c2ccc(/C=N/n3cnnc3)o2)c1Cl | . | . | - | . | . | -
COc1cc2ccccc2cc1C(=O)NN=Cc1cccnc1 | 48 | - | . | - | - | .
COc1ccc(-c2nc3ccccn3c2NC2CCCCC2)cc1SC1CCCCC1 | - | - | . | - | 99.7 | ?
O=C(CSCCO)Nc1cccc([N+](=O)[O-])c1 | - | - | - | - | - | -
COc1ccc(C2CC(=O)C=C(c3cc(F)ccc3OC)C2)cc1 (stereo unspecified) | - | . | . | - | - | .
O=C1NC(=S)N(S(=O)(=O)c2c(Cl)cccc2Cl)C1Cc1ccccc1 (stereo unspecified) | . | 86 | . | . | . | .
O=C(COc1ccccc1)N=C1SC2CS(=O)(=O)CC2N1CCc1ccccc1 (stereo unspecified) | - | - | - | - | - | -
O=C(CSc1ccccc1)Nc1nc(-c2cc(Cl)sc2Cl)cs1 | . | - | . | . | . | .
O=C1CC(C(F)(F)F)=NN1c1ccccc1 | . | 35 | . | . | . | .
COc1ccc(NC(=O)CN(C)C(=O)c2ccccc2OC)cc1 | - | - | 51 | - | - | -
CN(Cc1c(F)cccc1Cl)C(=O)c1ccc(COc2ccccc2)cc1 | - | - | - | 97 | 100 | -
CCCCCCCCCCCCCCCC[N+](C)(C)CC | - | - | . | 100 | 100 | -
COc1ccc(NC(=O)Cc2ccc(-c3ccccc3)cc2)cn1 | - | - | - | - | - | 86
O=C(NCC1CCN(C(=O)c2ccoc2)CC1)c1cc2ccccc2s1 | . | - | . | . | . | .
O=C(C[n+]1ccccc1)NN=Cc1cc(Br)cc(Br)c1O | - | 57 | . | - | - | .
Oc1ccc2ccccc2c1CN1CCN(Cc2ccccc2)CC1 | . | - | . | . | . | .
COc1cccc(NC(=O)CN(C)C(=O)c2cccnc2Nc2cccc(C(F)(F)F)c2)c1 | - | - | . | - | - | 299
CC(C)NC(=O)N(C)CC1Oc2c(NS(=O)(=O)c3cn(C)cn3)cccc2C(=O)N(C(C)CO)CC1C (stereo unspecified) | - | . | . | - | - | .
O=C(c1ccco1)N1CCN(C(=O)c2cc(OCc3ccccc3)no2)CC1 | . | - | . | . | . | .
Cn1nc2cc(Br)ccc2c1C(=O)N1CC(Oc2nccs2)C1 | . | - | . | . | . | .
COc1ccc(NC(=O)CSc2nccn3nc(-c4ccc(F)cc4)cc23)c(OC)c1 | . | - | . | . | . | .
O=C(C1CC(=O)N(C2CCCCC2)C1)N1CCc2ccccc21 (stereo unspecified) | - | - | - | - | - | 61
CN(C)c1ccc(/C=C(\NC(=O)c2ccccc2)C(=O)NCCCn2ccnc2)cc1 | - | 39 | - | - | - | -
CCOc1ccccc1NCc1cc(=O)oc2cc(C)c(O)cc12 | - | - | 55.4 | - | - | -
SMILES | Mtb hypoxia inh | SSB-PriA inh | VHR inh abs | Sa RN4220 lethal | ugtP null kill | PfHsp40 yeast
CCCCCCCCCCCCCCCCSCc1ccc(O)c2ncccc12 | . | 59 | . | . | . | .
CCCCN=C[C@]12CCC(O)CC1(O)CCC1[C@@H]2CC[C@]2(C)[C@H](C3C=CC(=O)O3)CCC12O (stereo partly specified) | - | 65.8 | - | - | - | -
Oc1ccccc1-c1n[nH]c(-c2ccccn2)n1 | . | 94 | . | . | . | .
O=C(NCCCc1ccccc1)c1c(O)nc2sccn2c1=O | - | - | . | - | - | 178
c1ccc(-c2nn[nH]n2)nc1 | - | 107! | - | - | - | -
O=C(NNC1=C(C(=O)C(F)(F)F)CCC1)c1ccccc1O | - | - | - | 100.2 | 100.9 | ?
CC1(C)CC(=O)C2=C(C1)NC1=C(C(=O)c3ccccc31)C2c1ccc(O)cc1 (stereo unspecified) | - | 50 | - | - | - | -
CC(C)(C)c1cc(NC(=O)C2CN(C(=O)COc3ccccc3F)C2)on1 | . | - | . | . | . | .
Cc1nc(-n2cccc2)sc1C(=O)NCCn1nc(-c2ccccn2)n(C)c1=O | . | - | . | . | . | .
Cc1ccc(NCc2ccc(O)c3ncccc23)cc1C | - | 41 | - | - | - | -
